For 20 compounds, Potency results are on record in PubChem BioAssay (NCATS).

Values without a mark were called inactive. Results filed as inconclusive are left out. Calls of active or inactive are those of the source. Calls come from the whole dose curve; as a rule, active = well fitted curve in the direction sought with a large enough effect; inconclusive = small, poorly fitted or top-dose-only effect, or another doubt; inactive = no such curve, though single readings can be large; an effect the other way counts as inactive or inconclusive.

In experiment [1] the target is Glutathione peroxidase 1 (Homo sapiens) (UniProt P07203). Nature of the experiment: Primary qHTS Assay for Inhibitors of Recombinant Selenoprotein Glutathione Peroxidase 1 (GPX1) (AID 1845191). Note: nearly all actives have a fitted effect of over 65% in size. A digest of the protocol:
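NADPH consumption tracked by fluorescence at 340/450 nm between t=0 and t=15 min, room temperature. Final mix: 10 nM GPX1, 100 nM glutathione reductase, 1 mM GSH, 0.5 mM NADPH, 0.5 mM cumene hydroperoxide, 0.01% BSA; 30 min compound–enzyme preincubation.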

Experiment [2] concerns the target Phospholipid hydroperoxide glutathione peroxidase GPX4 (Homo sapiens) (UniProt P36969). Nature of the experiment: Primary qHTS Assay for Inhibitors of Recombinant Selenoprotein Glutathione Peroxidase 4 (GPX4) (AID 1845192). Note: series mostly up to about 50 µM; nearly all actives have a fitted effect of over 65% in size. A digest of the protocol: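 NADPH consumption followed by fluorescence at 340/450 nm, t=0 and after 15 min at room temperature. Reaction started with cumene hydroperoxide (0.5 mM final) after 30 min compound–GPX4 preincubation; final 200 nM GPX4, 100 nM GR, 1 mM GSH, 0.5 mM NADPH.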
In general terms: Quantitative high-throughput screening tests each substance at several concentrations.

Experiment [3] addresses Luciferin 4-monooxygenase (Photinus pyralis) (UniProt P08659). Nature of the experiment: Primary firefly luciferase (FLuc) qHTS assay for identification of artifact compounds. (AID 1845220). Note: nearly all actives have a fitted effect of over 60% in size. A digest of the protocol: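 Compounds sat 15 min at room temperature with 10 uM luciferin and 10 uM ATP (pH 7.6 Tris acetate). Firefly luciferase (10 nM final) was then added, and luminescence was read 5 min later. Data normalized to no-enzyme and DMSO controls were Hill-fitted.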

Experiment [4] can be described thus: Primary fluorescence-based thiol-reactive (MSTI) qHTS assay for identification of artifact compounds. (AID 1845221). Note: nearly all actives have a fitted effect of over 65% in size. Note: potency is the fitted concentration of half-maximal effect. A digest of the protocol:
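MSTI probe at 4 uM final in 2% DMSO/PBS pH 7.4; compounds, 1 h at room temperature in dark. Fluorescence Ex/Em 525/598 nm, normalised to Acetyl-MSTI and MSTI, fitted to 4-parameter Hill.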

Experiment [5] relates to Nanoluciferase (engineered Oplophorus gracilirostris luciferase). Nature of the experiment: Primary Nanoluciferase (NLuc) qHTS assay for identification of artifact compounds. (AID 1845222). Note: potency is the fitted concentration of half-maximal effect. In a few lines: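 Luminescence from secreted NLuc (filtered, 1:55-diluted S16 cell medium) read 5 min after Nano-Glo substrate; compounds preincubated 15 min, RT. Hill fits of inhibition normalized to DMSO and no-enzyme.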

Experiment [6] in a line: Primary redox qHTS assay for identification of artifact compounds. (AID 1845223). A digest of the protocol:
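Redox-cycling detection via DTT (250 uM final) oxidation coupled to Amplex Red (25 uM)/HRP (250 mU/mL) in HBSS. 15 min preincubation plus 30 min after DTT, room temperature. Ex/Em 525/598 nm; 4-parameter Hill fit against DMSO and 10 uM DA3003.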

Sequence of Phospholipid hydroperoxide glutathione peroxidase GPX4 (Homo sapiens) (P36969 whole entry, looked up): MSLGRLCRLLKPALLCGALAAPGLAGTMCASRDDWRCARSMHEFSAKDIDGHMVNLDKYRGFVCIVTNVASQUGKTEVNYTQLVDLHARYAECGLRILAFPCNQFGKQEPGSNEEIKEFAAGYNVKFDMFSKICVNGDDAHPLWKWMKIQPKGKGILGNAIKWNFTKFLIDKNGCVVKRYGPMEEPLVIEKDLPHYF
Sequence of Glutathione peroxidase 1 (Homo sapiens) (P07203 whole entry, looked up): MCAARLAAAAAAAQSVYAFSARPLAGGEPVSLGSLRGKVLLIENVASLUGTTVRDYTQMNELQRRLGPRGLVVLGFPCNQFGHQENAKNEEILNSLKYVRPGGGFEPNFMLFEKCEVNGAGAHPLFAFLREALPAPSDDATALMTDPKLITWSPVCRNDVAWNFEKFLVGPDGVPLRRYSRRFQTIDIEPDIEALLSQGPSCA

In the case of `COc1ccc(C(=O)Nc2c(Cl)cncc2Cl)cc1OC1CCCC1`, the Potency entry in experiment [1], in experiment [2], in experiment [3], in experiment [4], in experiment [5] and in experiment [6] was “inactive” throughout.

On to `Cc1nc(N2CCN(C(=O)c3ccco3)CC2)c2c3c(sc2n1)CCCC3`, for which the Potency entry in experiment [1], in experiment [2], in experiment [3], in experiment [4], in experiment [5] and in experiment [6] was “inactive” in each case.

`CNc1cccc(CCOc2ccc3c(c2)CN(CC(F)(F)F)C(=O)[C@H](CC(=O)O)C3)n1`: the Potency result in experiment [1], in experiment [2], in experiment [3], in experiment [4], in experiment [5] and in experiment [6] was “inactive” each time.

`CC(=O)O[C@H]1C[C@@](O)(C(C)C)[C@@H]2[C@@H](OC(=O)c3ccc(O)cc3)CC(C)=CC[C@@]12C`: the Potency result in experiment [1], in experiment [2], in experiment [3], in experiment [4], in experiment [5] and in experiment [6] was “inactive” in each case.

For `CC(O)(C(=O)O)C1CCC2(C)C1CCC1(C)C2CCC2C3(C)CCC(O)C(C)(COC4OC(CO)C(O)C(O)C4O)C3CCC21C` (stereo not given), the Potency result in experiment [1], in experiment [2], in experiment [3], in experiment [4], in experiment [5] and in experiment [6] was “inactive” each time.

Regarding `Cc1noc(-c2ccc(-c3ccc(CC(=O)O)cc3)cc2)c1NC(=O)O[C@H](C)c1ccccc1Cl`, the Potency entry in experiment [1], in experiment [2], in experiment [3], in experiment [4] and in experiment [6] was “inactive” each time. Further, the Potency in experiment [5] is 9.53 µM (active).

In the case of `CCC(CC)C(=O)OC12C(OC(=O)C(C)C)C(C)C3(O)C(C=C(CO)CC4(O)C(=O)C(C)=CC43)C1C2(C)C` (stereo not given), the Potency entry in experiment [1], in experiment [2], in experiment [3], in experiment [4], in experiment [5] and in experiment [6] was “inactive” in each case.

As for `CCC(CC)(NC(=O)C(C)C)C(=O)N[C@@H](CCCN=C(N)N)C(=O)NC1(C(=O)NC(c2ccc(F)cc2)c2ccc(F)cc2)CCCC1`, the Potency result in experiment [1], in experiment [2], in experiment [3], in experiment [4], in experiment [5] and in experiment [6] was “inactive” each time.

With `CCCN(CCc1ccsc1)C1CCc2c(O)cccc2C1` (stereo not given), the Potency entry in experiment [1], in experiment [2], in experiment [3], in experiment [4], in experiment [5] and in experiment [6] was “inactive” each time.

In the case of `Cc1cc(-c2cnc(N)c3c(-c4ccc5scnc5c4)csc23)n(C)n1`, the Potency result in experiment [1], in experiment [2], in experiment [3], in experiment [4], in experiment [5] and in experiment [6] was “inactive” in each case.

For the compound `CCOc1ccc(S(=O)(=O)N2CCCCCC2)c2ccccc12`, the Potency result in experiment [1], in experiment [2], in experiment [3], in experiment [4], in experiment [5] and in experiment [6] was “inactive” throughout.

`CC1(C=O)CCCC2(C)C1CCC13CC(CO)C(CCC12)C3` (stereo not given): the Potency result in experiment [1], in experiment [2], in experiment [3], in experiment [4], in experiment [5] and in experiment [6] was “inactive” each time.

Consider `C/C=C\NC(=O)C1NC(=O)C(CC(N)=O)NC(=O)C(NC(=O)C(=O)C(C)CC)Cc2ccc(O)c(c2)-c2cccc3c2NC(=O)C3(O)C1O` (stereo not given), for which the Potency entry in experiment [1], in experiment [2], in experiment [3], in experiment [4], in experiment [5] and in experiment [6] was “inactive” in each case.

As to `Cc1ccc(-c2ncccn2)c(C(=O)N2C[C@H](COc3ccc(F)cn3)CC[C@H]2C)c1`, the Potency entry in experiment [1], in experiment [2], in experiment [3], in experiment [4], in experiment [5] and in experiment [6] was “inactive” in each case.

Consider `Cn1ncc(Cl)c1-c1cc(C(=O)NC(CN)Cc2ccc(F)c(F)c2)oc1Cl` (stereo not given), for which the Potency result in experiment [1], in experiment [2], in experiment [3], in experiment [4], in experiment [5] and in experiment [6] was “inactive” each time.

With `COc1cc(C(=O)NCC2(N(C)C)CCCC2)cc(OC)c1OCc1ccccc1`, the Potency result in experiment [1], in experiment [2], in experiment [3], in experiment [4], in experiment [5] and in experiment [6] was “inactive” throughout.

For `O=C(NCCN1CCC(n2c(=O)[nH]c3ccccc32)CC1)c1cc2cc(F)ccc2[nH]1`, the Potency entry in experiment [1], in experiment [2], in experiment [3], in experiment [4], in experiment [5] and in experiment [6] was “inactive” each time.

`CNc1ccc([N+](=O)[O-])c(Nc2ccc3[nH]ncc3c2)n1`: the Potency entry in experiment [1], in experiment [2], in experiment [3], in experiment [5] and in experiment [6] was “inactive” in each case. The Potency in experiment [4] is 4.74 µM (active).

On to `C=C1CC[C@@H]2[C@](C)(CO)[C@H](O)CC[C@@]2(C)[C@@H]1/C=C/C1=CCOC1=O`, for which the Potency entry in experiment [1], in experiment [2], in experiment [3], in experiment [4], in experiment [5] and in experiment [6] was “inactive” throughout.

As for `CO[C@@H]1[C@H](O)CCC2(CO2)[C@H]1[C@@]1(C)O[C@@H]1CC=C(C)C` (stereo not given in full), the Potency entry in experiment [1], in experiment [2], in experiment [3], in experiment [4], in experiment [5] and in experiment [6] was “inactive” in each case.
